# Legend:
# Experiment in all cases: DAPPL (digital affinity profiling via proximity ligation, sequencing); 10 mM Tris-HCl pH 7.5, 50 mM NaCl, 1 mM DTT, 4% glycerol, room temperature, 30 min; GST-TFs on glutathione beads, 16-mer random dsDNA library, 0.1% formaldehyde crosslink after washing; high values mean tight binding
# [1] = target: T1, FEV (Homo sapiens, UniProt Q99581 1-238); conditions: protein: recombinant; tags: N-terminal GST; dsDNA, one strand shown
# T1 sequence: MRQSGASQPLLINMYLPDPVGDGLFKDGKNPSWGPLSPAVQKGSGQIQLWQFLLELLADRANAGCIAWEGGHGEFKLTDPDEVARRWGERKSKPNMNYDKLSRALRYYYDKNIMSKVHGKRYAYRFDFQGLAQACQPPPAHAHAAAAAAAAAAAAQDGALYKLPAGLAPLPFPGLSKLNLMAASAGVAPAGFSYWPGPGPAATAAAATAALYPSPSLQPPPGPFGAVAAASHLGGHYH
# How it was run: (§1)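 Human transcription factors carrying a GST fusion were produced in yeast, bound to glutathione beads, tagged with DNA barcodes and pooled together with a tag-only sample. Each pool was held with 200 nmole of a random double-stranded 16-mer DNA library in Tris/NaCl/DTT/glycerol buffer for 30 min at room temperature, then washed, crosslinked in 0.1% formaldehyde, proximity-ligated with BsaI/T4 ligase (1 h, 37 °C), PCR-amplified and sequenced on an Illumina NextSeq500. Binding signal is the read frequency of each hexamer for a given factor divided by its frequency in the tag-only sample.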
# [2] = target: ETV5 (Homo sapiens, UniProt P41161 1-510); conditions: protein: recombinant; tags: N-terminal GST; dsDNA, one strand shown
# How it was run: as §1
# [3] = target: HSF1 (Homo sapiens, UniProt Q00613 1-529); conditions: protein: recombinant; tags: N-terminal GST; chain copies: 3; dsDNA, one strand shown
# How it was run: as §1
# [4] = target: T2, SPIC (Homo sapiens, UniProt Q8N5J4 1-248); conditions: protein: recombinant; tags: N-terminal GST; dsDNA, one strand shown
# T2 sequence: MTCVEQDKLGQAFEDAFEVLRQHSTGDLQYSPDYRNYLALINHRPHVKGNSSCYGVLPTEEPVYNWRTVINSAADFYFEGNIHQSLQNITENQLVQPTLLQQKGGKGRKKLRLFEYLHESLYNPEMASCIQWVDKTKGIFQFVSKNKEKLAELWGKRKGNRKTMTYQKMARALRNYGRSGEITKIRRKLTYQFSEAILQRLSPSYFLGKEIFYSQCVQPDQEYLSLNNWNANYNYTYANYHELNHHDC
# How it was run: as §1
# [5] = target: ELF4 (Homo sapiens, UniProt Q99607 1-663); conditions: protein: recombinant; tags: N-terminal GST; dsDNA, one strand shown
# How it was run: as §1
# [6] = target: T3, ELK4 (Homo sapiens, UniProt P28324-2 1-405); conditions: protein: recombinant; tags: N-terminal GST; dsDNA, one strand shown
# T3 sequence: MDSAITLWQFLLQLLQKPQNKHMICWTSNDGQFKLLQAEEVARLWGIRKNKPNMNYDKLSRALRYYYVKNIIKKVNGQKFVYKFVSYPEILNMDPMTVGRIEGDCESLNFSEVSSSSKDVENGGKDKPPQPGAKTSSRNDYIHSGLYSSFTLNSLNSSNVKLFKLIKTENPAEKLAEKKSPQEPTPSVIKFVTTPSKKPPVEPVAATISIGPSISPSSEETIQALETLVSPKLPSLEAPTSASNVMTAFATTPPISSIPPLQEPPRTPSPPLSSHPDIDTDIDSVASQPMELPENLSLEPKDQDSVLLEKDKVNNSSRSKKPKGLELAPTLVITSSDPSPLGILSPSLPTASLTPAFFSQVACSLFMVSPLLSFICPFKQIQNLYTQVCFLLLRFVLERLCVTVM
# How it was run: as §1
# [7] = target: T4, ETV2 (Homo sapiens, UniProt O00321 1-342); conditions: protein: recombinant; tags: N-terminal GST; dsDNA, one strand shown
# T4 sequence: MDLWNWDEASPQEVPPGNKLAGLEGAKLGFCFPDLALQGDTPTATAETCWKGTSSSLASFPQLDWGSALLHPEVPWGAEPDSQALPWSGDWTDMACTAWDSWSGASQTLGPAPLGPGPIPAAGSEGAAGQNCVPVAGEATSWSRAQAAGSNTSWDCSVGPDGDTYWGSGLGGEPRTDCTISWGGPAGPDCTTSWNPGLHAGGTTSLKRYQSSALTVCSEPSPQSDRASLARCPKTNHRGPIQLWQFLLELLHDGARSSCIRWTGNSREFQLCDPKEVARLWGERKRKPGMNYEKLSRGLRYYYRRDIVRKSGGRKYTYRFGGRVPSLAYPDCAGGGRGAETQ
# How it was run: as §1
# [8] = target: T5, ELF3 (Homo sapiens, UniProt P78545 1-371); conditions: protein: recombinant; tags: N-terminal GST; dsDNA, one strand shown
# T5 sequence: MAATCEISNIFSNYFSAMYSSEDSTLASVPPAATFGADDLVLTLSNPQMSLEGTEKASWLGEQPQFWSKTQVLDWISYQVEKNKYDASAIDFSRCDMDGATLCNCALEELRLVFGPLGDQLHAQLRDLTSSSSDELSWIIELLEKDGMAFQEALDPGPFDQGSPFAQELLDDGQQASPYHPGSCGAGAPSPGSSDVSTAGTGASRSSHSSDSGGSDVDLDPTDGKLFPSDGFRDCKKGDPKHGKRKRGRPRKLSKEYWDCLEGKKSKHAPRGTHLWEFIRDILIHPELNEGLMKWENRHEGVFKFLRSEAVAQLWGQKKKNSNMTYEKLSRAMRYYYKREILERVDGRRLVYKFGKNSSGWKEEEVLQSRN
# How it was run: as §1
# [9] = target: CRX (Homo sapiens, UniProt O43186 1-299); conditions: protein: recombinant; tags: N-terminal GST; dsDNA, one strand shown
# How it was run: as §1
# [10] = target: ETV1 (Homo sapiens, UniProt P50549 1-477); conditions: protein: recombinant; tags: N-terminal GST; dsDNA, one strand shown
# How it was run: as §1
# Chain of HSF1 (Q00613 whole entry): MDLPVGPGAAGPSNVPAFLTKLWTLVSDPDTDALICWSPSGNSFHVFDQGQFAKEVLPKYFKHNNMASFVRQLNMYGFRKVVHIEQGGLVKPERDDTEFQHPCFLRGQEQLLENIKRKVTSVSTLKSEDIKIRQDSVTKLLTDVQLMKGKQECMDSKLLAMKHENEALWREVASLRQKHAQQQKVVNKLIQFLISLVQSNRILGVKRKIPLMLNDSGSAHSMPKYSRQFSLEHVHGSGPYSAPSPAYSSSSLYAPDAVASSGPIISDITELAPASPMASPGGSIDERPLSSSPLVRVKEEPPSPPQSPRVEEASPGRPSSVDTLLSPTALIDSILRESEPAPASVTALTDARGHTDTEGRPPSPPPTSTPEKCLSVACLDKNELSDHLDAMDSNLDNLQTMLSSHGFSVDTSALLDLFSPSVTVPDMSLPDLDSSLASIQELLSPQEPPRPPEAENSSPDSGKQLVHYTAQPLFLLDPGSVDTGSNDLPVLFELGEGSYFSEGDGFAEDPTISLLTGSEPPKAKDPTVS
# Chain of CRX (O43186 whole entry): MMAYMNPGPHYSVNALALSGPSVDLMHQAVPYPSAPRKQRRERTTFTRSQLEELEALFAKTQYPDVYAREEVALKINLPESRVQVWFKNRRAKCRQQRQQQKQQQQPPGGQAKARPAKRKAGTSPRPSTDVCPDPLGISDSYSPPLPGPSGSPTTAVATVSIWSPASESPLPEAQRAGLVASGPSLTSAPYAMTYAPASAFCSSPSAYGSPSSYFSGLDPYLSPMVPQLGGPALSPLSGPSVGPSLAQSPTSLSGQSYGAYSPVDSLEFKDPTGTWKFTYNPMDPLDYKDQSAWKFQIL
# Chain of ETV5 (P41161 whole entry): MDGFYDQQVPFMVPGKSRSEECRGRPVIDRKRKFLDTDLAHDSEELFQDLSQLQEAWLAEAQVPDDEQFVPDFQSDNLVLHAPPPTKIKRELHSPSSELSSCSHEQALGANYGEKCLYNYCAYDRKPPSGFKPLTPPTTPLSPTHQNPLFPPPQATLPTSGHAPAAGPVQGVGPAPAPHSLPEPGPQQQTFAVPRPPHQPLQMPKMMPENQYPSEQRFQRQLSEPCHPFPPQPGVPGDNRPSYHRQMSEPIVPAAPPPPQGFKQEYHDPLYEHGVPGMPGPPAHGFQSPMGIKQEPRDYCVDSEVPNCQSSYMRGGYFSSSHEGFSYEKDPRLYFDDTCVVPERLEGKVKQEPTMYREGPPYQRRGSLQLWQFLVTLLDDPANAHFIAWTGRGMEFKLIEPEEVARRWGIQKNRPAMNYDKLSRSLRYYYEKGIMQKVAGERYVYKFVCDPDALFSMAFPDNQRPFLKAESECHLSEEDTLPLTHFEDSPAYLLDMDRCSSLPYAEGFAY
# Chain of ETV1 (P50549 whole entry): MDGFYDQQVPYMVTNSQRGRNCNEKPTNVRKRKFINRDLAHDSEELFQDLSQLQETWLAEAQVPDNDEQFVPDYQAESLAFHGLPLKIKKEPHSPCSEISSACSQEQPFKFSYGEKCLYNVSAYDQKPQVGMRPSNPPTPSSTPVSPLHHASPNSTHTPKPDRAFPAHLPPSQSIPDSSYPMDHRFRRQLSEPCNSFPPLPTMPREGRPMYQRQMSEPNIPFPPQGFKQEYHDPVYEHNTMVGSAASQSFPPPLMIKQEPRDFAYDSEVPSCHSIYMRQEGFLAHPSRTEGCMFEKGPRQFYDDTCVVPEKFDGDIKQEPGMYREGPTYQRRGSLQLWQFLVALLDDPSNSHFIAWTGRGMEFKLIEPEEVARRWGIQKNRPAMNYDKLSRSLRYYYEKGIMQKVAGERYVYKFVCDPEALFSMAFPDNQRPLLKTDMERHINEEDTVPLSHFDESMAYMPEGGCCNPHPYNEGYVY
# Chain of ELF4 (Q99607 whole entry): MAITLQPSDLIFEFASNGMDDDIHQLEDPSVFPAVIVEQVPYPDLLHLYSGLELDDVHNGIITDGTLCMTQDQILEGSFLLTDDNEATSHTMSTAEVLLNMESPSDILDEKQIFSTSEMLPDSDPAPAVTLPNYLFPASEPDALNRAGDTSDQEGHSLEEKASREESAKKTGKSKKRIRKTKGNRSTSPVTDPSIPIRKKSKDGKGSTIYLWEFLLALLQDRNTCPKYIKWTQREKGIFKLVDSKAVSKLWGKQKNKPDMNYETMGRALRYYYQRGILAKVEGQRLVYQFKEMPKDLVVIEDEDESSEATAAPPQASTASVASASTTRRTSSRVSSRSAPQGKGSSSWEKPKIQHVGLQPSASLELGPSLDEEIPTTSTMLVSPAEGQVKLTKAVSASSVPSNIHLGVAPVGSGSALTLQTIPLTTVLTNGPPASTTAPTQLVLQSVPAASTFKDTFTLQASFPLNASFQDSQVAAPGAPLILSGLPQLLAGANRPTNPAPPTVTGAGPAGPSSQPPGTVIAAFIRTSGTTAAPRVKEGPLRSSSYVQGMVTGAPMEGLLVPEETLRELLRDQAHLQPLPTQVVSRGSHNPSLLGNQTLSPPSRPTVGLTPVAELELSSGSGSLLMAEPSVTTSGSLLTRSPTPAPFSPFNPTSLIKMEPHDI
sequence,measurement,setting,value
TCGTTT,binding signal,[1],"1.14 fold enrichment (6-mer frequency, TF over GST control)"
same,binding signal,[2],"1.09 fold enrichment (6-mer frequency, TF over GST control)"
same,binding signal,[3],"1.02 fold enrichment (6-mer frequency, TF over GST control)"
same,binding signal,[4],"1.15 fold enrichment (6-mer frequency, TF over GST control)"
same,binding signal,[5],"1.17 fold enrichment (6-mer frequency, TF over GST control)"
same,binding signal,[6],"1.24 fold enrichment (6-mer frequency, TF over GST control)"
same,binding signal,[7],"1.3 fold enrichment (6-mer frequency, TF over GST control)"
same,binding signal,[8],"1.27 fold enrichment (6-mer frequency, TF over GST control)"
same,binding signal,[9],"1.08 fold enrichment (6-mer frequency, TF over GST control)"
same,binding signal,[10],"1.18 fold enrichment (6-mer frequency, TF over GST control)"

# Reference: publication PMC7862700, “An all-to-all approach to the identification of sequence-specific readers for epigenetic DNA modifications on cytosine”
